A number with no mark means an inactive call.
These compounds were tested on TDF (assay: H1.0 immunofluorescence intensity relative to DMSO (% of DMSO); higher = stronger H1.0 induction, active = 120 or more). Details: concentration: 10 µM; 24 h.
Method in brief: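 For HCC1569 and TDF cells, compounds at 10 µM were applied for 24 h at 37 °C in triplicate in 384-well plates. Cells were fixed in 3.7% formaldehyde, stained for H1.0 and with DAPI, and imaged at ×10 over six fields per well. The endpoint, H1.0 nuclear intensity or cell number, is shown as percent of the plate control using the median of replicates. Positional effects were smoothed for HCC1569 only.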
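Further: TDF is a line of transformed human dermal fibroblasts of mesenchymal origin.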

SMILES	H1.0 immunofluorescence intensity
CCn1c(=O)[nH]c2cc(Cl)c(Cl)cc21	99.5
COc1cc2c3cc1Oc1c(OC)c(OC)cc4c1C(Cc1ccc(OC(=O)c5ccc([N+](=O)[O-])cc5)c(c1)Oc1ccc(cc1)CC3N(C)CC2)N(C)CC4 (configuration not stated) [E6 Berbamine]	98.8
CC1(C)C(=O)N(CCN2CCC(C(=O)c3ccc(F)cc3)CC2)c2ccccc21.Cl [LY-310,762 hydrochloride]	94.2
Cn1c(=O)c2c(ncn2C)n(C)c1=O [Caffeine]	96.1
CNC1C(O)C(NC)C2OC3(O)C(=O)CC(C)OC3OC2C1O.Cl.Cl (configuration not stated) [Spectinomycin.2HCl]	94.4
CN1C2CCC1CC(OC(=O)c1c[nH]c3ccccc13)C2.Cl (configuration not stated) [3-Tropanyl-indole-3-carboxylate hydrochloride]	93.4
CCCNC(=O)NS(=O)(=O)c1ccc(Cl)cc1 [Chlorpropamide]	93.2
Cc1ccccc1N1C(=O)c2cc(S(N)(=O)=O)c(Cl)cc2NC1C (configuration not stated) [Metolazone]	89.8
CCCCNc1ccc(C(=O)OCCN(C)C)cc1.Cl [Tetracaine hydrochloride]	102
CCN(CC)C(=S)SSC(=S)N(CC)CC [Tetraethylthiuram disulfide]	120
Nn1nnc2ccccc21 [1-Aminobenzotriazole]	92.8
CN(C)NN=C1N=CN=C1C(N)=O [Dacarbazine]	97.8
COc1ccc(S(=O)(=O)Nc2nc(-c3cccc([N+](=O)[O-])c3)cs2)cc1OC	102
C#Cc1cccc(Nc2ncnc3cc(OCCOC)c(OCCOC)cc23)c1 [Erlotinib]	91.3
C[C@H](O)[C@H](O)[C@H]1CNc2[nH]c(N)nc(=O)c2N1.Cl.Cl	92.5
CC(C)n1cnc2c(NCc3ccccc3)nc(NCCCO)nc21 [Bohemine]	100
COc1ccc(CC2c3cc(OC)c(OC)cc3CC[N+]2(C)CCC(=O)OCCCCCOC(=O)CC[N+]2(C)CCc3cc(OC)c(OC)cc3C2Cc2ccc(OC)c(OC)c2)cc1OC.O=S(=O)([O-])c1ccccc1.O=S(=O)([O-])c1ccccc1 (configuration not stated) [Atracurium besylate]	94.5
O=c1c(-c2ccc(O)cc2)coc2cc(OC3OC(CO)C(O)C(O)C3O)cc(O)c12 (configuration not stated) [Genistin]	93
OCc1c[nH]c2ccccc12 [Indole-3-carbinol]	102
O=c1[nH]c(=O)n(C2CC(O)C(CO)O2)cc1F (configuration not stated) [Floxuridine]	112
CC(=O)NC1C(N=C(N)N)C=C(C(=O)O)OC1C(O)C(O)CO (configuration not stated)	99.2
O=C(O)c1cc(N(Cc2ccccc2O)Cc2ccccc2O)ccc1O [Lavendustin B]	94.5
C=CC1CN2CCC1CC2C(O)c1ccnc2ccc(OC)cc12.C=CC1CN2CCC1CC2C(O)c1ccnc2ccc(OC)cc12.O=S(=O)(O)O (configuration not stated) [Quinine sulfate]	92.8
CC1(NCC(O)COc2cccc3[nH]ccc23)CCC(C(C)(C)NC(=O)CBr)CC1 (configuration not stated) [Pindobind-5HT1A]	135 (active)
CCC=CCC=CCC=CCC=CCC=CCCCC(=O)O	90.4
CCN1CCCC1CNC(=O)c1c(O)c(Cl)cc(Cl)c1OC (stereo not drawn) [S(-)-Raclopride]	95.7
COC1=C(OC)C(=O)c2ccccc2C1=O [2,3-Dimethoxy-1,4-naphthoquinone]	114

— the supplement of paper PMC7156485
